# PubChem BioAssay (NCATS)
# Records with an inconclusive call do not appear. Unmarked numbers belong to inactive results. Active and inactive are the calls of the source. The call rests on the fitted dose curve; in most records, active means well fitted inhibition curve with a large enough effect; inconclusive means small, poorly fitted or top-dose-only effect; inactive means flat fitted curve, though single readings scatter.
# Test: P-glycoprotein substrates identified in KB-8-5-11 adenocarcinoma cell line, qHTS therapeutic library screen (AID 1346987); further: nearly all actives have a fitted effect of over 65% in size
# Conditions: KB-8-5-11 (P-gp overexpressing) viability, CellTiter-Glo, 72 h; series mostly up to 44.5 µM; activity change, negative = cytotoxicity: at the top concentration
# In short: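 Luminescence from CellTiter-Glo, read 5 min after addition, quantified survival of KB-8-5-11 (P-gp-overexpressing) cells exposed to compounds for 72 h. AC50 was derived from concentration-response curves.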
# On the % scale 0 is the no-effect control and ±100 the full control effect.
Compound,"activity change, negative = cytotoxicity",outcome
C=C1CC[C@@H]2[C@@](C)(CO[C@@H]3O[C@H](CO)[C@@H](O)[C@H](O)[C@H]3O)[C@H](O)CC[C@@]2(C)[C@@H]1CC/C(C)=C/CO[C@@H]1O[C@H](CO)[C@@H](O)[C@H](O)[C@H]1O,-3.82% [at 17.3 µM],
CC1(C)CC[C@]2(C(=O)O[C@@H]3O[C@H](CO)[C@@H](O)[C@H](O)[C@H]3O)CC[C@]3(C)C(=CCC4[C@@]5(C)C[C@@H](O)[C@H](O)[C@@](C)(CO)C5[C@H](O)C[C@]43C)C2C1 (stereo partly drawn),-2.73% [at 17.3 µM],
C=C1CCC2C(C)(C)CC(O)CC2(C)C1CCC(C)CC(=O)O (stereo not drawn),6.03%,
COc1cccc(Cn2ncc3c4sc(S(C)=O)cc4n(C)c3c2=O)c1 (stereo not drawn),-12.9%,
CC1(O)CC(O)C2C(C(=O)O)=COC(OC3OC(CO)C(O)C(O)C3OC(=O)/C=C/c3ccc(O)cc3)C21 (stereo not drawn),,inactive [at 17.3 µM]
COc1cc(C(O)C2COC(c3ccc(OC4OC(CO)C(O)C(O)C4O)c(OC)c3)C2CO)ccc1O (stereo not drawn),7.77% [at 17.3 µM],
CC(=O)OCC1OC(O[C@H]2CC[C@]34C[C@]35CC(O)[C@]3(C)[C@@H]([C@H](C)CC/C=C(\C)C(=O)O)C(O)C[C@@]3(C)C5CC[C@H]4C2(C)C)C(O)C(O)C1OC1OCC(O)C(O)C1O (stereo partly drawn),,inactive [at 9.29 µM]
O=C(Cc1ccc(Cl)cc1)Nc1cnccc1C(=O)O,,inactive
C/C=C/C(=O)OC1/C=C/C(O)C(OC(C)=O)CCC(=O)OC1C (stereo not drawn),2.79%,
CC(O)C(=O)/C=C/C=C/C(=O)OC1C=C2COC(=O)C2(O)C2(C)CCCC(C)(C)C12 (stereo not drawn),,inactive [at 17.3 µM]
COc1ccc(/C=C/C(=O)O[C@@H]2[C@@H](O[C@@H]3O[C@H](CO)[C@@H](O)[C@H](O)[C@H]3O)[C@@H](O)[C@H](O[C@H]3C4C=CO[C@@H](O[C@@H]5O[C@H](CO)[C@@H](O)[C@H](O)[C@H]5O)C4[C@@]4(CO)O[C@@H]34)O[C@H]2C)cc1 (stereo partly drawn),2.62% [at 9.29 µM],
COc1ccc2[nH]c(S(=O)Cc3ncc(C)c(OC)c3C)nc2c1 (stereo not drawn),-10.2%,
C=C(C)C1CCC2(C(=O)OC3OC(COC4OC(CO)C(O)C(O)C4O)C(OC4OC(C)C(O)C(O)C4O)C(O)C3O)CCC3(C(=O)O)C(CCC4C5(C)CCC(=O)C(C)(C)C5CCC43C)C12 (stereo not drawn),,inactive [at 9.29 µM]
C=C1CC[C@@]2(OC1)O[C@H]1CC3[C@@H]4CC=C5C[C@H](O[C@H]6OC[C@@H](O)C(O)[C@@H]6O[C@@H]6O[C@@H](C)[C@H](O)[C@@H](O[C@@H]7O[C@H](CO)[C@@H](O)[C@H](O)[C@H]7O)[C@H]6O)C[C@@H](O)[C@]5(C)C4CC[C@]3(C)[C@H]1[C@@H]2C (stereo partly drawn),2.38% [at 9.29 µM],
NC1Nc2ccccc2C1(N)CC1NC(=O)C(Cc2ccccc2)NC(=O)C(Cc2ccccc2)NC1=O (stereo not drawn),5.46% [at 17.3 µM],
O=C(CCc1ccccc1)c1c(O)c([C@@H]2O[C@H](CO)[C@@H](O)[C@H](O)[C@H]2O)c(O)c([C@@H]2O[C@H](CO)[C@@H](O)[C@H](O)[C@H]2O)c1O,,inactive [at 17.3 µM]
CC1OC(O[C@@H]2[C@@H](O)[C@H](OC(=O)[C@]34CCC(C)(C)C[C@H]3C3=CCC5[C@@]6(C)CC[C@H](O[C@@H]7O[C@H](C(=O)O)[C@@H](O)[C@H](O[C@@H]8OC[C@@H](O)[C@H](O)[C@H]8O)[C@H]7O[C@@H]7O[C@H](CO)[C@H](O)[C@H](O)[C@H]7O)[C@@](C)(C=O)C6CC[C@@]5(C)[C@]3(C)C[C@H]4O)O[C@H](C)[C@@H]2OC2OC(C)C(OC3OCC(O)C(O)C3O)C(O)C2O)C(O)C(O)C1O (stereo partly drawn),,inactive [at 9.29 µM]
C=C1CC23CC1CCC2C12OC(=O)C(C)(C(O)CC1O)C2C3C(=O)O (stereo not drawn),6.23%,
COc1cc(C(=O)OC[C@@]2(O)CO[C@@H](O[C@H]3[C@H](Oc4ccc(O)cc4)O[C@H](CO)[C@@H](O)[C@@H]3O)[C@@H]2O)cc(OC)c1O,9.54% [at 17.3 µM],
C[C@]12CC[C@@H]3c4ccc(O)cc4CC[C@H]3[C@@H]1C[C@@H](O[C@@H]1O[C@H](C(=O)O)[C@@H](O)[C@H](O)[C@H]1O)[C@@H]2O,-0.407%,
COc1cc(/C=C/C(=O)O)ccc1O[C@@H]1O[C@H](CO)[C@@H](O)[C@H](O)[C@H]1O[C@@H]1OC[C@](O)(CO)[C@H]1O,2.65% [at 17.3 µM],
COc1c2c(c(C)c3c1C(=O)OC3)OC1(C)CC(O)C34OC(O)(CCC3(C)C1C2)OC4(C)C (stereo not drawn),,inactive [at 17.3 µM]
Cc1ncc(NC(=O)c2ccc(CN3CCN(C)CC3)c(C(F)(F)F)c2)cc1Nc1nccc(-c2cccnc2)n1,,inactive
